Screening data: PubChem BioAssay, National Center for Advancing Translational Sciences (NCATS)
SARS PLpro yeast-1 – inhibitors of SARS-CoV papain-like protease in yeast. 330,000 compounds, 0.19% hits. Potency, µM (series often up to 32.9 µM), for the others: at the highest dose activity, positive = growth rescue, usual class: activators. S. cerevisiae expressing SARS-CoV PLpro, growth rescue. AID 485353; calls by dose curve; also: potency is read from the fitted curve at half-maximal effect; 0% is about no effect; nearly all actives have a fitted effect of over 55% in size
Pf growth 48h – inhibits P. falciparum growth in the first generation, 48 h. P. falciparum luciferase growth in erythrocytes, 48 h. Potency, µM (series often up to 28.7 µM), for inactives: top-dose activity change, negative = inhibition, usual class: inhibitors. 310,000 compounds, 5.9% hits. AID 504832; also: potency is read from the fitted curve at half-maximal effect; % is scaled to controls: 0 for no effect and ±100 for the full control effect
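Luciferase-expressing P. falciparum in infected erythrocytes (2% hematocrit, 0.1% parasitemia final) in RPMI 1640/0.5% Albumax were exposed to compound for 48 hours at 37 C, 5% CO2; growth read as luminescence.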
Sm TGR block – blocks Schistosoma mansoni thioredoxin glutathione reductase; AID 485364; purified TGR, DTNB reduction, TNB absorbance 405 nm; 360,000 compounds, 3% hits; Potency, µM (top dose mostly 114 µM), for the others: top-dose activity change, negative = inhibition, most hits filed as inhibitors; also: potency is read from the fitted curve at half-maximal effect; % is scaled to controls: 0 for no effect and ±100 for the full control effect; nearly all actives have a fitted effect of over 60% in size
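Kinetic colorimetric format: TGR-catalysed, NADPH-driven DTNB reduction monitored via TNB absorbance. Enzyme dispensed at 20 nM; compound exposure 15 min at room temperature before reaction start.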
Pf growth 96h – inhibits malaria parasite growth, 96 h | P. falciparum luciferase reporter growth, 96 h | Potency, µM (highest dose often 28.7 µM), for the others: top-dose activity change, negative = inhibition, most hits filed as inhibitors | 320,000 compounds, 6.9% hits | AID 504834; also: potency is read from the fitted curve at half-maximal effect; % is scaled to controls: 0 for no effect and ±100 for the full control effect
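Compounds incubated with erythrocytes infected by luciferase-expressing P. falciparum (2% hematocrit, 0.05% parasitemia final) for 96 hours, 37 C in 5% CO2. Growth inhibition scored as decreased luciferase luminescence.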
SARS PLpro yeast-2 – Inhibits SARS-CoV PLP in yeast, hit validation | shares compounds with SARS PLpro yeast-1 | yeast expressing SARS-CoV PLpro, growth phenotype rescue | calls only | 1,000 compounds, 19% hits | AID 652038; call rule not given here
An asterisk follows results filed as active; i = inactive; ? = inconclusive; . = not tested or not shown; + = active, no number; [ ] = another dose, or the depositor's remark. In the library only some 12% were active in any assay of this set; here they are far more common. Unless noted, calls follow the shape of the dose curve; as a rule, active = well fitted curve in the direction sought with a large enough effect; inconclusive = small, poorly fitted or top-dose-only effect, or another doubt; inactive = no such curve, though single readings can be large; an effect the other way counts as inactive or inconclusive.

SMILES | SARS PLpro yeast-1 | Pf growth 48h | Sm TGR block | Pf growth 96h | SARS PLpro yeast-2
Oc1c(CN2CCOCC2)cc(COCc2ccccc2)c2cccnc12 | . | 2.62µM* | 44.7µM* | 30.5% | +
O=C(Cc1cc(=O)[nH]c(=O)[nH]1)N1CCN(C(=O)c2ccco2)CC1 | 1.78µM* | 26.8% | -2.9% | 43.3% | i
Cc1cc(SCC(=O)N/N=C/c2ccc(O)cc2O)c(C)cc1Br | 10µM* | ? | -9.5% | . | i
CC(C)C[C@H]1CN=C(Nc2ccccc2)N1CCc1cccc(F)c1 | -3.0% | . | . | . | .
CC(=O)NC(c1cccc([N+](=O)[O-])c1)c1ccc2cccnc2c1O (stereo not drawn) | 1.12µM* | -61.6% | -5.3% | 345.8% | i
O=C(c1cnc(N2CCCCC2)c2ccccc12)N1CCN(c2ccc(Cl)cc2)CC1 | . | . | -3.5% | . | .
C#CC[N+](C)(C)CCCCCCCCCC | 3.16µM* | 0.928µM* | 3.1% | ? | i
O=C(N/N=C/c1c(O)n(-c2ccccc2Cl)c(=O)c2ccccc12)C1COc2ccccc2O1 (stereo not drawn) | 11.2µM* | 3.6% | ? | ? | +
COc1cc(C(=O)NC2CCN(Cc3nnnn3Cc3cccs3)CC2)cc(OC)c1OC | 3.98µM* | . | -13.5% | . | i
CCOc1ccc(NC(=O)NC2CCOC(C)(C)C2)cc1 (stereo not drawn) | ? | ? | 5.6% | 3.4% | i
COc1cc(/C=C(\C#N)c2nc3ccccc3[nH]2)ccc1OCc1ccc(F)cc1 | . | . | -4.9% | . | .
CCN(CC)S(=O)(=O)c1cccc(C(=O)N/N=C(\C)c2ccc(O)cc2O)c1 | 3.55µM* | 0.0% | -1.4% | ? | i
CC(C)CN(Cc1c(O)ccc2ccccc12)CC(C)C | -1.3% | -10.1% | . | 0.5% | .
COc1cccc(OC)c1C(=O)Nc1cc(Cl)ccc1N1CCOCC1 | -1.0% | 0.0% | -12.5% | 26.2% | .
CCc1nccn1CCC(=O)N1CCCC(Nc2ccc(C(C)C)cc2)C1 (stereo not drawn) | . | -13.2% | 8.2% | 2.5% | i
N#CCCN(Cc1cccnc1)C(=S)Nc1ccccc1Cl | 0.0% | 4.0% | 2.0% | -18.8% | .
C/C(=N\NC(N)=S)c1ccc(Cl)s1 | 10µM* | -14.5% | 5.5% | ? | ?
CC1CCCCC1NC(=O)NC(=O)CCl (stereo not drawn) | ? | 8.28µM* | 14.1µM* | ? | +
CCN(CC)S(=O)(=O)c1cccc(C(=O)N/N=C/c2ccc(O)c(O)c2O)c1 | 5.01µM* | -12.0% | ? | -3.3% | +
COc1ccccc1NC(=S)NNC(=O)c1cc(C)n(C)n1 | ? | . | 0.8% | 57.7% | i
COc1ccccc1NS(=O)(=O)c1cc(NC(=O)CNC(=O)c2cc(C)cc(C)c2)ccc1C | 3.5% | ? | 13.7% | ? | .
Cc1cc2cc(CNC(=O)c3cccc([N+](=O)[O-])c3)ccc2[nH]1 | 0.7% | -5.8% | -21.4% | -17.4% | .
Cc1ccc(S(=O)(=O)Nc2cccc(C(=O)NCC(c3ccco3)N3CCCC3)c2)cc1F (stereo not drawn) | -12.6% | ? | -9.5% | ? | .
Cc1ccc2cccnc2c1N | ? | 22.8% | 2.5% | -28.2% | i
O=C(N/N=C\c1cccc([N+](=O)[O-])c1O)C1COc2ccccc2O1 (stereo not drawn) | 12.6µM* | -6.4% | -1.3% | -11.0% | i
SMILES | SARS PLpro yeast-1 | Pf growth 48h | Sm TGR block | Pf growth 96h | SARS PLpro yeast-2
COc1ccc(C2=NNC(=O)CC2)cc1 | ? | 6.5% | -11.1% | 0.0% | i
Cc1cc(Cl)ccc1NC(=S)Nc1ccccn1 | 5.01µM* | 108.1% | -19.6% | 32.1% | +
Cc1nnc2c3ccccc3c(-c3ccc(O)cc3)nn12 | ? | . | 0.7% | 2.4% | i
O=C(Nc1c(C(=O)Nc2ccc(F)cc2)oc2ccccc12)c1ccccc1F | . | . | 8.8% | . | .
Cc1cccc(NC(=O)c2cccc(N3C(=O)C4CCC(C)CC4C3=O)c2)c1C (stereo not drawn) | 0.4% | -28.7% | -24.2% | 37.5% | .
COC(=O)[C@]1(C)N[C@H](CN(C)S(=O)(=O)c2ccc(OC(F)(F)F)cc2)[C@@H]2C(=O)N(C)C(=O)[C@@H]21 | 0.6% | . | . | . | .
CCCCCN(C(=O)NC(=O)Nc1ccccc1C)S(=O)(=O)c1ccccc1 | ? | 43.0% | 1.5% | 4.7% | i
CCN1C(=O)c2cccc3c(S(=O)(=O)Nc4ccccc4OC)ccc1c23 | ? | ? | 1.4% | 310.1% | i
COc1ccc(-n2ccn(CC(=O)NCCc3ccccc3)c(=O)c2=O)cc1OC | . | . | 21.8% | . | .
CCCOc1ccc(/C=N/Nc2cc(N3CCOCC3)ncn2)c(O)c1 | 5.01µM* | 2.08µM* | 5.8% | -6.1% | +
